Reference: PubChem BioAssay (NCI)
Compounds without any hit were thinned out: in the full panel of roughly 83,000, 20% have a hit.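 48-hour exposure, single concentration, 96-well plates; percent growth endpoint where 0 means no net growth. Active: below 10.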 Unmarked numbers belong to inactive results. The source made the active and inactive calls.

Each molecule was assayed on SK-MEL-28 melanoma (assay: NCI-60 one-dose screen, 48 h (100 = growth as untreated, 0 = no growth, -100 = all killed)). Details: 10 µM unless noted.

Row | Structure (SMILES) | growth
1 | CCN(CC)CCOc1ccccc1-n1c(C)ccc1-c1ccccc1 | 119%
2 | Cn1cc(-c2csc(-c3c[nH]c4ncccc34)n2)c2cc(Br)cnc21 | 27.7%
3 | COc1ccc(/C=C2\NC(=S)NC2=O)cc1 | 119%
4 | Nc1ccccc1-c1ccc([N+](=O)[O-])cc1 | 88.4%
5 | Cc1cc(NC(=O)c2ccc(N)cc2)ccc1N=Nc1ccc2c(O)c(N=Nc3ccc(Cl)c(S(=O)(=O)O)c3)c(S(=O)(=O)O)cc2c1 | 96.4%
6 | CC[N+](CC)(CCOCCOCC[N+](CC)(CC)Cc1ccc([N+](=O)[O-])cc1)Cc1ccc([N+](=O)[O-])cc1 | 115%
7 | CCC(c1ccccc1)c1noc(CCN(CC)CC)n1 (centres undefined) | 101%
8 | CC(=O)Nc1ccc2c(c1)Cc1c(F)c(F)c(F)c(F)c1-2 | 102%
9 | OC(Cc1cccnc1)c1ccccc1 (centres undefined) | 108%
10 | C/C(=N/N=C(N)N)c1ccc(N)cc1 | 110%
11 | O=C(O)c1ccccc1C(=O)OC1CCCC2CCCC21 (centres undefined) | 109%
12 | CN1CCCC1c1cccnc1 (centres undefined) | 101%
13 | COc1c(O)cc2oc3cc(O)c(CC=C(C)C)c(O)c3c(=O)c2c1C/C=C(\C)CCC=C(C)C | 94.4%
14 | Nc1nc(SCc2ccccc2Cl)c(-c2ccccc2)c(SCc2ccccc2Cl)n1 | 101%
15 | CO[C@H]1/C=C/O[C@@]2(C)Oc3c(C)c(O)c4c(O)c(c(/C=N/N5C(C)CN(Cc6ccccc6)CC5C)c(O)c4c3C2=O)NC(=O)/C(C)=C\C=C\[C@H](C)[C@H](O)[C@@H](C)[C@@H](O)[C@@H](C)[C@H](OC(C)=O)[C@@H]1C (some centres undefined) | 94.2%
16 | CCOC(=O)C(C(C)=O)c1nc2sc3cc(Cl)ccc3n2c(=N)c1C#N (centres undefined) | 69.8%
17 | COc1ccc(-c2nn(-c3cccc(Cl)c3)cc2C2CC(c3ccccc3)=NN2C(C)=O)cc1 (centres undefined) | 69.9%
18 | CCS(=O)(=O)OCCCl | 120%
19 | O=C1Nc2ccc(F)cc2/C1=C/c1nc(-c2ccc(F)cc2)n2ccccc12 | 112%

Row | Structure (SMILES) | growth
20 | Cc1c(C(N)=O)sc2ncn(Cc3ccccc3)c(=O)c12 | 112%
21 | Nc1nc2ncc(CCNc3ccc(C(=O)NC(CCC(=O)O)C(=O)O)cc3)nc2c(=O)[nH]1 (centres undefined) | 125%
22 | COc1cccc2c1C(=O)c1c(O)c3c(c(O)c1C2=O)C[C@@](O)(/C(C)=N/NC(=O)c1cccc([N+](=O)[O-])c1)C[C@@H]3OC1CC(N)C(O)C(C)O1 (some centres undefined) | -66.7% (active)
23 | NC(=O)NN=C(C1CC1)C1CC1 | 116%
24 | C[n+]1ccc(Nc2ccc(NC(=O)c3ccc(Nc4cc[n+](C)c5ccc(N)cc45)cc3)cc2)cc1 | 116%
25 | COc1cc(OC)c2cc(C(=O)O)c(=O)oc2c1 | 118%
26 | CCOc1ccccc1C(=O)OCC(=O)Nc1cccc(S(=O)(=O)N(C)C)c1 | 104%
27 | S=C(Nc1ccc(C2=NCCN2)cc1)Nc1ccc(C2=NCCN2)cc1 | 110%
28 | S=c1[nH]nc2sc3ccccc3n12 | 114%
29 | Cn1c(N)c(N=O)c(=O)[nH]c1=O | 108%
30 | Cc1ccc(C(=O)Nc2ccc(Cl)cc2C(=O)NCc2ccccc2)cc1 | 83.7%
31 | O=[N+]([O-])c1ccc2c(c1)S(=O)c1cc([N+](=O)[O-])ccc1N2 | 104%
32 | Nc1ccc2c3c(cccc13)-c1ccccc1-2 | 110%
33 | CC(c1cc(Cl)ccc1O)c1cc(Cl)ccc1O | 33.5%
34 | Nc1ccc2c(c1)/C(=N/O)c1cc([N+](=O)[O-])ccc1-2 | 102%
35 | Nc1cc(Cl)c(S(N)(=O)=O)cc1S(N)(=O)=O | 121%
36 | O=C(CSc1nc2c(n1Nc1ccccc1)-c1ccccc1SC2)Nc1nc(-c2ccc(Cl)cc2)cs1 | 72%
37 | Cc1cc(O)c2c(c1)C[C@H]1[C@@H]3CC[C@H]4CC(=O)CC[C@]4(C)[C@H]3CC(=O)[C@]21C | 101%

What follows are molecules tested on SK-MEL-2 melanoma in the same assay as above. Details: 10 µM unless noted.

Row | Structure (SMILES) | growth
38 | CCN(CC)CCOc1ccccc1-n1c(C)ccc1-c1ccccc1 | 102%
39 | Cn1cc(-c2csc(-c3c[nH]c4ncccc34)n2)c2cc(Br)cnc21 | 78.2%
40 | COc1ccc(/C=C2\NC(=S)NC2=O)cc1 | 109%
41 | Nc1ccccc1-c1ccc([N+](=O)[O-])cc1 | 24.3%
42 | Cc1cc(NC(=O)c2ccc(N)cc2)ccc1N=Nc1ccc2c(O)c(N=Nc3ccc(Cl)c(S(=O)(=O)O)c3)c(S(=O)(=O)O)cc2c1 | 98.3%
43 | CC[N+](CC)(CCOCCOCC[N+](CC)(CC)Cc1ccc([N+](=O)[O-])cc1)Cc1ccc([N+](=O)[O-])cc1 | 106%
44 | CCC(c1ccccc1)c1noc(CCN(CC)CC)n1 (centres undefined) | 19.4%
45 | CC(=O)Nc1ccc2c(c1)Cc1c(F)c(F)c(F)c(F)c1-2 | -27.7% (active)
46 | OC(Cc1cccnc1)c1ccccc1 (centres undefined) | 102%
47 | C/C(=N/N=C(N)N)c1ccc(N)cc1 | 154%
48 | O=C(O)c1ccccc1C(=O)OC1CCCC2CCCC21 (centres undefined) | 136%
49 | CN1CCCC1c1cccnc1 (centres undefined) | -0.647% (active)
50 | COc1c(O)cc2oc3cc(O)c(CC=C(C)C)c(O)c3c(=O)c2c1C/C=C(\C)CCC=C(C)C | 75.3%
51 | Nc1nc(SCc2ccccc2Cl)c(-c2ccccc2)c(SCc2ccccc2Cl)n1 | 120%
52 | CO[C@H]1/C=C/O[C@@]2(C)Oc3c(C)c(O)c4c(O)c(c(/C=N/N5C(C)CN(Cc6ccccc6)CC5C)c(O)c4c3C2=O)NC(=O)/C(C)=C\C=C\[C@H](C)[C@H](O)[C@@H](C)[C@@H](O)[C@@H](C)[C@H](OC(C)=O)[C@@H]1C (some centres undefined) | -39.4% (active)
53 | CCOC(=O)C(C(C)=O)c1nc2sc3cc(Cl)ccc3n2c(=N)c1C#N (centres undefined) | 74.1%
54 | COc1ccc(-c2nn(-c3cccc(Cl)c3)cc2C2CC(c3ccccc3)=NN2C(C)=O)cc1 (centres undefined) | -2.7% (active)
55 | CCS(=O)(=O)OCCCl | 83.7%
56 | O=C1Nc2ccc(F)cc2/C1=C/c1nc(-c2ccc(F)cc2)n2ccccc12 | 132%

Row | Structure (SMILES) | growth
57 | Cc1c(C(N)=O)sc2ncn(Cc3ccccc3)c(=O)c12 | 109%
58 | Nc1nc2ncc(CCNc3ccc(C(=O)NC(CCC(=O)O)C(=O)O)cc3)nc2c(=O)[nH]1 (centres undefined) | 2.9% (active)
59 | COc1cccc2c1C(=O)c1c(O)c3c(c(O)c1C2=O)C[C@@](O)(/C(C)=N/NC(=O)c1cccc([N+](=O)[O-])c1)C[C@@H]3OC1CC(N)C(O)C(C)O1 (some centres undefined) | -73.6% (active)
60 | NC(=O)NN=C(C1CC1)C1CC1 | 110%
61 | C[n+]1ccc(Nc2ccc(NC(=O)c3ccc(Nc4cc[n+](C)c5ccc(N)cc45)cc3)cc2)cc1 | 71.5%
62 | COc1cc(OC)c2cc(C(=O)O)c(=O)oc2c1 | -11% (active)
63 | CCOc1ccccc1C(=O)OCC(=O)Nc1cccc(S(=O)(=O)N(C)C)c1 | 94.2%
64 | S=C(Nc1ccc(C2=NCCN2)cc1)Nc1ccc(C2=NCCN2)cc1 | 111%
65 | S=c1[nH]nc2sc3ccccc3n12 | 103%
66 | Cn1c(N)c(N=O)c(=O)[nH]c1=O | 97.8%
67 | Cc1ccc(C(=O)Nc2ccc(Cl)cc2C(=O)NCc2ccccc2)cc1 | 51.7%
68 | O=[N+]([O-])c1ccc2c(c1)S(=O)c1cc([N+](=O)[O-])ccc1N2 | 105%
69 | Nc1ccc2c3c(cccc13)-c1ccccc1-2 | 105%
70 | CC(c1cc(Cl)ccc1O)c1cc(Cl)ccc1O | -16.8% (active)
71 | Nc1ccc2c(c1)/C(=N/O)c1cc([N+](=O)[O-])ccc1-2 | 96.9%
72 | Nc1cc(Cl)c(S(N)(=O)=O)cc1S(N)(=O)=O | -16.2% (active)
73 | O=C(CSc1nc2c(n1Nc1ccccc1)-c1ccccc1SC2)Nc1nc(-c2ccc(Cl)cc2)cs1 | 111%
74 | Cc1cc(O)c2c(c1)C[C@H]1[C@@H]3CC[C@H]4CC(=O)CC[C@]4(C)[C@H]3CC(=O)[C@]21C | 83.3%
